Experiment [1] deals with T1, Serine/threonine-protein kinase Nek9 (Homo sapiens) (UniProt Q8TD19).
T1 sequence (whole entry): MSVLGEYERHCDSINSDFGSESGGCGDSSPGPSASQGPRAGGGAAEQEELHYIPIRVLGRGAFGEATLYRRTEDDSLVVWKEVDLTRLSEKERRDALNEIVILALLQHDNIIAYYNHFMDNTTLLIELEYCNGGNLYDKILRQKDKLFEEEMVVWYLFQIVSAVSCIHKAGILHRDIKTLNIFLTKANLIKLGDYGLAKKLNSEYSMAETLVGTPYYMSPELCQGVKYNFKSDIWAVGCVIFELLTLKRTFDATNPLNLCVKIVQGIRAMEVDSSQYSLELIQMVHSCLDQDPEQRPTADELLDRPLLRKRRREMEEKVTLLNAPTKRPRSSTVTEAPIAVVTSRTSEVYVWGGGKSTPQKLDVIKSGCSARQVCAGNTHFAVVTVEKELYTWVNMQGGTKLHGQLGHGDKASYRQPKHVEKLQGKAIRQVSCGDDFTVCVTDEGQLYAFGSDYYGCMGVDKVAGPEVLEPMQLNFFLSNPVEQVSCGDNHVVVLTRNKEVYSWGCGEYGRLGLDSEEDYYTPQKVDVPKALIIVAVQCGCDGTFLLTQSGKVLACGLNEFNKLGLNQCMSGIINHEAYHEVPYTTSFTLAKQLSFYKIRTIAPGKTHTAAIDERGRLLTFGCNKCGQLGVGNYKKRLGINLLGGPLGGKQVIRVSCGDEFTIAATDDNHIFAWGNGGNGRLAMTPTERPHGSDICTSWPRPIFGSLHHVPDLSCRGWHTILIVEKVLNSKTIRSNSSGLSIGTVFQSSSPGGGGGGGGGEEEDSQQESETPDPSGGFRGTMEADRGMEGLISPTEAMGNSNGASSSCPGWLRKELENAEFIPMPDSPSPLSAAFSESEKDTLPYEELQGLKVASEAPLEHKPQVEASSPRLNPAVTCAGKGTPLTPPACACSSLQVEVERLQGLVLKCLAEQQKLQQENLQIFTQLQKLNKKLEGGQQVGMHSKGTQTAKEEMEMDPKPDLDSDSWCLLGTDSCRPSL
Conditions: at 1 µM.

Experiment [2] addresses Serine/threonine-protein kinase PLK1 (Homo sapiens) (UniProt P53350). Conditions: at 0.1 µM.
Experiment [3] has the same target. Conditions: at 1 µM.
The target of experiment [4] is T2, Dual specificity protein kinase TTK (Homo sapiens) (UniProt P33981).
T2 sequence (whole entry): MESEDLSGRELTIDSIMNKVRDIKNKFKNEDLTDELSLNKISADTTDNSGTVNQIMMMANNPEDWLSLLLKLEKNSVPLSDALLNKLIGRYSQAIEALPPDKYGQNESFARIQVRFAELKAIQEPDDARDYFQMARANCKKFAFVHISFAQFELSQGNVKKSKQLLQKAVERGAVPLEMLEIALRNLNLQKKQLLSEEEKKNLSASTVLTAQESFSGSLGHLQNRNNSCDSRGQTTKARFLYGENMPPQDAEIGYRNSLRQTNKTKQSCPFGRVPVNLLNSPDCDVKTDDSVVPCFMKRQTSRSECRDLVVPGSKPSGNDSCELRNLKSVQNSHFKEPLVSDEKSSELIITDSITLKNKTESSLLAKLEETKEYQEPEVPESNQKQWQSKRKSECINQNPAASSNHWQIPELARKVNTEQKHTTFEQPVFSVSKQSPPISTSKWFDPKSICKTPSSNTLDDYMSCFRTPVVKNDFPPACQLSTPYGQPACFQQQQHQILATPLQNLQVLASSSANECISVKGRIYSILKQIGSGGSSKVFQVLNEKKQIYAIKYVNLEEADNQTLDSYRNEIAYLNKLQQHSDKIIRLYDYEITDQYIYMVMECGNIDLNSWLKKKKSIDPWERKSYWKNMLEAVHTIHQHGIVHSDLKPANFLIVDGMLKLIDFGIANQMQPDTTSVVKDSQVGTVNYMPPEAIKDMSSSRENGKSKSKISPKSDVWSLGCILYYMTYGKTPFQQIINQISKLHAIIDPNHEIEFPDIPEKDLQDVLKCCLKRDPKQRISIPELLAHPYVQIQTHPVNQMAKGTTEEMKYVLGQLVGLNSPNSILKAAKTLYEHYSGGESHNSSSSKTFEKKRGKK
Conditions: at 0.1 µM.

Experiment [5] has as its system T3, Receptor-type tyrosine-protein kinase FLT3 (Homo sapiens), P36888 [D835Y].
T3 sequence (whole entry): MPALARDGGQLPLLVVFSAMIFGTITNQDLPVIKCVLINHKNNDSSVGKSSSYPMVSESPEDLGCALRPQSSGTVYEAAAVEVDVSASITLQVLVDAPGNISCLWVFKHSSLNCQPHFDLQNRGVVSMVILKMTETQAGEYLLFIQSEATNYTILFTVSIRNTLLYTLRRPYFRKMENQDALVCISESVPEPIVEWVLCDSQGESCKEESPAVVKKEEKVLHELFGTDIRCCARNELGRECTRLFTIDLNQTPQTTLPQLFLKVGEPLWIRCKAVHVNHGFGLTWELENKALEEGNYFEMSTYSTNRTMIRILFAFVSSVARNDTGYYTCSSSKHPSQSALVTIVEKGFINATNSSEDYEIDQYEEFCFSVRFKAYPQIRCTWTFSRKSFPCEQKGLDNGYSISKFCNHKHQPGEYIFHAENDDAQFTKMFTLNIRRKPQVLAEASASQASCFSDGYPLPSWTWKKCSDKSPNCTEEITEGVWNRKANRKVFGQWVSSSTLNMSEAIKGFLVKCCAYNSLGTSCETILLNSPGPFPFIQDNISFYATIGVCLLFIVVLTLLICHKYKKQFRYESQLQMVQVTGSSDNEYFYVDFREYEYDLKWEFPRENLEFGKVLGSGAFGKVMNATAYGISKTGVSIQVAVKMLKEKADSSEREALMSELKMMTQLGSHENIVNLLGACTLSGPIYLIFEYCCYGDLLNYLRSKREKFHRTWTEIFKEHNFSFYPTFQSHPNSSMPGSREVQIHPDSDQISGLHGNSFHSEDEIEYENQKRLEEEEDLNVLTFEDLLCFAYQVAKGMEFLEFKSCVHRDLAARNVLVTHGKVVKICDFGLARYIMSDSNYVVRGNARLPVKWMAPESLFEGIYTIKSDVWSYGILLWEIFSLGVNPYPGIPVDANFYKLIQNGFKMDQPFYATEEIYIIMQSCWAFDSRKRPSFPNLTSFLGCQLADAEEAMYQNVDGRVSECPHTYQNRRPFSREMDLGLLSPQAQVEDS
As to conditions: at 1 µM.

The target in experiment [6] is Vascular endothelial growth factor receptor 3 (Homo sapiens) (UniProt P35916). As to conditions: at 0.1 µM.
Sequence of Vascular endothelial growth factor receptor 3 (Homo sapiens) (P35916 whole entry): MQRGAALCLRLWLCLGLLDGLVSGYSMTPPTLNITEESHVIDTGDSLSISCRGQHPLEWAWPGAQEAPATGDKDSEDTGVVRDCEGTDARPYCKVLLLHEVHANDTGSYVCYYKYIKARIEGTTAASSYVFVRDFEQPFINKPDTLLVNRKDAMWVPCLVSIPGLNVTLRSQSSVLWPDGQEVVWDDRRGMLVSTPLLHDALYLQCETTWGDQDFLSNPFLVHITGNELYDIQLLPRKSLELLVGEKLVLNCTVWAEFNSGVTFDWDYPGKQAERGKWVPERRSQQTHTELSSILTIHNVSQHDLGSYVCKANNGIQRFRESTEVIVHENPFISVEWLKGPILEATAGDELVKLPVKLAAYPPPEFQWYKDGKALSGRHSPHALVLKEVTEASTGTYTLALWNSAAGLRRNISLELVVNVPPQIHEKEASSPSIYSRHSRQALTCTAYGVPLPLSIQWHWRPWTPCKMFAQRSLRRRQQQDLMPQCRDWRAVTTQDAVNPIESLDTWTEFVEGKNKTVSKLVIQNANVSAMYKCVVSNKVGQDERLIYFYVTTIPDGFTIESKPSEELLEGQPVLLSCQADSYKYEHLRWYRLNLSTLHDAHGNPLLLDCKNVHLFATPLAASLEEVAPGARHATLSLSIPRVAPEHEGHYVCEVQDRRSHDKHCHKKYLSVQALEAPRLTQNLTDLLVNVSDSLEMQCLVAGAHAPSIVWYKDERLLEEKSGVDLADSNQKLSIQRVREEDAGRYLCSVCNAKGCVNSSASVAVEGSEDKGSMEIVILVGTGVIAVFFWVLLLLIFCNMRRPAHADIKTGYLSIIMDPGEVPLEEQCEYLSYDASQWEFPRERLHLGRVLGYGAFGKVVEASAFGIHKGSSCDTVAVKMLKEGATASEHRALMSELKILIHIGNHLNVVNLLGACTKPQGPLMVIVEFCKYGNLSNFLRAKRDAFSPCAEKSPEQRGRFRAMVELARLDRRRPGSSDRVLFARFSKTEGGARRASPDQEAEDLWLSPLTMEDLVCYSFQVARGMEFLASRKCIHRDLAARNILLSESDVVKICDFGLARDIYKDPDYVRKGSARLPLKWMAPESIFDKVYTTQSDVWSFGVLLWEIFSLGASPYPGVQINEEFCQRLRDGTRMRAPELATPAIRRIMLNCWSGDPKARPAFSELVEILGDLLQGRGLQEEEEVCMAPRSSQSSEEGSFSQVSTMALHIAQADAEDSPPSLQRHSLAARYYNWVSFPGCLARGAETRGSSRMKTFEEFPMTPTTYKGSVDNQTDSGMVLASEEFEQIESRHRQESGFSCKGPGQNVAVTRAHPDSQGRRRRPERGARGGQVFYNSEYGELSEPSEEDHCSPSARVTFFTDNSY
For experiment [7] the target is unchanged. As to conditions: at 1 µM.
Experiment [8] deals with Macrophage colony-stimulating factor 1 receptor (Homo sapiens) (UniProt P07333). As to conditions: at 0.1 µM.
Sequence of Macrophage colony-stimulating factor 1 receptor (Homo sapiens) (P07333 whole entry): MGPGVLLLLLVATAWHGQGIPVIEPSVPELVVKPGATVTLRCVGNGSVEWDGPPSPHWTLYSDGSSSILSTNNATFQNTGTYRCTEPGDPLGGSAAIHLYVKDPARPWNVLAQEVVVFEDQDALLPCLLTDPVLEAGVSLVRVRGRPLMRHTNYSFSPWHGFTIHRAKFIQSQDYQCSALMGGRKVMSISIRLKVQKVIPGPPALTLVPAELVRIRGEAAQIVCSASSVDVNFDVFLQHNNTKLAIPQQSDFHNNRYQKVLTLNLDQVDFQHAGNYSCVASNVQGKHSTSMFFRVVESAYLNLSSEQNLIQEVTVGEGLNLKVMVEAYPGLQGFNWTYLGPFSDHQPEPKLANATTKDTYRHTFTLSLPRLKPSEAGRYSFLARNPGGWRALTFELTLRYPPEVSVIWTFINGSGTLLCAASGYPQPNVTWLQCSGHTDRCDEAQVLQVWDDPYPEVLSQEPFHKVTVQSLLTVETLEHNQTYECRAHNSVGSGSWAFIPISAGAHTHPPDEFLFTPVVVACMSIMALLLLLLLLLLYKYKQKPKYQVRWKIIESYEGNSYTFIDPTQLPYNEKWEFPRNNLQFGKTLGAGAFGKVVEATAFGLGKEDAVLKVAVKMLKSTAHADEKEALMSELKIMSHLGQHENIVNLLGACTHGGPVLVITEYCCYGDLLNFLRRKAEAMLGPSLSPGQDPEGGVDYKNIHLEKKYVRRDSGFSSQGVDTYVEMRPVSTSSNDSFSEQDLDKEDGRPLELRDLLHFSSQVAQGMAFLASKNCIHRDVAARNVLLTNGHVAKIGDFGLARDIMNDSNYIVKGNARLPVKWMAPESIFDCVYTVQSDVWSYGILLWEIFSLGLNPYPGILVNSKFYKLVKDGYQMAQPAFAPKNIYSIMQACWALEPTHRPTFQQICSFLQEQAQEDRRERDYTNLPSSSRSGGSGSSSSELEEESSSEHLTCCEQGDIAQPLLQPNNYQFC
For experiment [9] the target is unchanged. Conditions: at 1 µM.
Experiment [10] deals with Tyrosine-protein kinase Fyn (Homo sapiens) (UniProt P06241). As to conditions: at 0.1 µM.
Sequence of Tyrosine-protein kinase Fyn (Homo sapiens) (P06241 2-537 limits assumed): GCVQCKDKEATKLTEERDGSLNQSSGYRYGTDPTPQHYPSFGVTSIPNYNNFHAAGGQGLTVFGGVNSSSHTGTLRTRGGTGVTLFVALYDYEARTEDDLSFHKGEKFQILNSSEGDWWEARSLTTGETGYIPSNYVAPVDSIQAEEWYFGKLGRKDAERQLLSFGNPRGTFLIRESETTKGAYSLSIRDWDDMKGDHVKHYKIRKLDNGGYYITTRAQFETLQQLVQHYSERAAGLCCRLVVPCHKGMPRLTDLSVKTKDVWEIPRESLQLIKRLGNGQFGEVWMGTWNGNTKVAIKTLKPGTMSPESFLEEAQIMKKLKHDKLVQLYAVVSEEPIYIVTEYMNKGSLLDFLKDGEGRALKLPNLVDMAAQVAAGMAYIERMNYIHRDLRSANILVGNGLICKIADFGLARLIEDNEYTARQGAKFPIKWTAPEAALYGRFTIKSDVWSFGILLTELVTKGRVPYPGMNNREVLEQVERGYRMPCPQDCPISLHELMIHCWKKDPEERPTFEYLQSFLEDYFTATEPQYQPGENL
Experiment [11] shares this target. Conditions: at 1 µM.
The target in experiment [12] is Tyrosine-protein kinase HCK (Homo sapiens) (UniProt P08631). Conditions: at 0.1 µM.
Sequence of Tyrosine-protein kinase HCK (Homo sapiens) (P08631 2-526 limits assumed): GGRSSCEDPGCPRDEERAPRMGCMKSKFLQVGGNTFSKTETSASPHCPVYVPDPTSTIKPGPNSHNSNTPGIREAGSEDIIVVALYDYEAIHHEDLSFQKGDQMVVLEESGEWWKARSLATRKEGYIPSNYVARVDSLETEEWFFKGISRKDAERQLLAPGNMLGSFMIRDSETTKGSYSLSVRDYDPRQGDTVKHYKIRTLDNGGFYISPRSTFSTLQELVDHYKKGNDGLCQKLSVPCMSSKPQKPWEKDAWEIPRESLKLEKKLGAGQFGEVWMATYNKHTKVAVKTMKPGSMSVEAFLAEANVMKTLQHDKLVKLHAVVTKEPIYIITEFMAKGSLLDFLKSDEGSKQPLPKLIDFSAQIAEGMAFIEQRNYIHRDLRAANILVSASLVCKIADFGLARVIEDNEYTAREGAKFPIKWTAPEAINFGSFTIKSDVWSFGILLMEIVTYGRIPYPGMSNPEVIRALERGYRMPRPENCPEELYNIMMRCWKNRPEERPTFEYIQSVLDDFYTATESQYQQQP
Experiment [13] has the same target. Conditions: at 1 µM.
Experiment [14] deals with Insulin-like growth factor 1 receptor (Homo sapiens) (UniProt P08069). As to conditions: at 0.1 µM.
Experiment [15] shares this target. Conditions: at 1 µM.
Experiment [16] addresses Insulin receptor (Homo sapiens) (UniProt P06213). Conditions: at 0.1 µM.
For experiment [17] the target is unchanged. As to conditions: at 1 µM.
Experiment [18] deals with Insulin receptor-related protein (Homo sapiens) (UniProt P14616). Conditions: at 0.1 µM.
Sequence of Insulin receptor-related protein (Homo sapiens) (P14616 27-742 limits assumed): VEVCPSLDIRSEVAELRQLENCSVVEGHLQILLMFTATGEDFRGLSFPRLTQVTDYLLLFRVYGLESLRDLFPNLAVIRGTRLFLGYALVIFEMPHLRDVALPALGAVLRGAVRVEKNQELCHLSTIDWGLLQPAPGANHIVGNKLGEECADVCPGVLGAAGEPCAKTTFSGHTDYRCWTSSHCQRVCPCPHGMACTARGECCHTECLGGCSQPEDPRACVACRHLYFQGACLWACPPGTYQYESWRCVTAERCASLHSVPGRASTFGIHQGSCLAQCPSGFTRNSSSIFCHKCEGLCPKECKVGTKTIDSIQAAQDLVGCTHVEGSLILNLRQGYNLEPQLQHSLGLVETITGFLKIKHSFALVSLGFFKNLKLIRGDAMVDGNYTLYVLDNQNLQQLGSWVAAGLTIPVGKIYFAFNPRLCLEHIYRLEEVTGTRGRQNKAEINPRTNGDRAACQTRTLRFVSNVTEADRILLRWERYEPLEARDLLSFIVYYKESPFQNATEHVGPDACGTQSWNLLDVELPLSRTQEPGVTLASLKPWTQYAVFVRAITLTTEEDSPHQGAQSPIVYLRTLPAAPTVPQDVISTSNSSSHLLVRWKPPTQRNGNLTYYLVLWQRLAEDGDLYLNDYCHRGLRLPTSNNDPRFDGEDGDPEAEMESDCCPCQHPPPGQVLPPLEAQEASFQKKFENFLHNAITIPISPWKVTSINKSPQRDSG
Sequence of Insulin receptor-related protein (Homo sapiens) (P14616 747-1297 limits assumed): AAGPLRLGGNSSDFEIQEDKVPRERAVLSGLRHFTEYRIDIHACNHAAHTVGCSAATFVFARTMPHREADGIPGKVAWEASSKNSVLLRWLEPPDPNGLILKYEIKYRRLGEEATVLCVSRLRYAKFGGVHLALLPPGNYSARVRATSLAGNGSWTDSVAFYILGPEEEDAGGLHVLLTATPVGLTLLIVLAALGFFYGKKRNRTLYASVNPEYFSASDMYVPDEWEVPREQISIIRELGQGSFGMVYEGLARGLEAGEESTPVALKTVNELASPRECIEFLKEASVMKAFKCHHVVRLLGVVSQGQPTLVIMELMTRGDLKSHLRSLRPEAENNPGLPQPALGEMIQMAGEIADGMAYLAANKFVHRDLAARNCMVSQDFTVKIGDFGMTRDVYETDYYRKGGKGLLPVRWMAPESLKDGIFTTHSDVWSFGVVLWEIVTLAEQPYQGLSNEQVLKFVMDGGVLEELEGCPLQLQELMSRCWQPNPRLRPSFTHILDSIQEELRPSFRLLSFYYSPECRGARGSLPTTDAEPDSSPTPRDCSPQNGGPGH
Experiment [19] has the same target. Conditions: at 1 µM.
Experiment [20] has as its target T4, Tyrosine-protein kinase ITK/TSK (Homo sapiens) (UniProt Q08881).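 Also: mean percent inhibition of ITK from the GSK PKIS screen.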
T4 sequence (whole entry): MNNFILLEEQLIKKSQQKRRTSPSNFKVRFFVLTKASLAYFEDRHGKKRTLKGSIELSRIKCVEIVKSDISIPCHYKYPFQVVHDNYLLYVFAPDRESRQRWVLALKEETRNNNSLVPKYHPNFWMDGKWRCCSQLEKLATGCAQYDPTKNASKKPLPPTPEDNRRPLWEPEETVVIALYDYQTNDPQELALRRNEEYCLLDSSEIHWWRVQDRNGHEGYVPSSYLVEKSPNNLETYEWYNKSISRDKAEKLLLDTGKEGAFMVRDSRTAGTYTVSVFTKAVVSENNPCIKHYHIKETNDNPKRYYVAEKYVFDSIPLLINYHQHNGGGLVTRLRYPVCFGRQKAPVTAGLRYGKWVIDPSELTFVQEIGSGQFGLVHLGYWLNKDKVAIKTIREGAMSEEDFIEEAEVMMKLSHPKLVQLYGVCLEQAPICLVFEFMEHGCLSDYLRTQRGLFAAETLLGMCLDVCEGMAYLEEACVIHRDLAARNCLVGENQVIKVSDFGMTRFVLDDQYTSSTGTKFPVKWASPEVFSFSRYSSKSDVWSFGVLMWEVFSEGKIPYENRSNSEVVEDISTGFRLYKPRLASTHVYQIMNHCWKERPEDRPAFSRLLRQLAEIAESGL
As to conditions: at 0.1 µM.

Usually inhibition stands for the relative decrease from the control value, in per cent.

As for `CCc1nccc2c1nc(-c1nonc1N)n2CC`, the inhibition was 2.52% in experiment [1]; 0.58% in experiment [2]; 1.55% in experiment [3]; 3.28% in experiment [4]; -1.94% in [5]; -0.59% in [6]. In addition, the inhibition in experiment [7] is 3.19%; in [8] it was -0.59%; in experiment [9], 1.95%; in [10], 2.96%; in [11] it was 0.11%; in [12], 11.6%. Further, the inhibition in experiment [13] is 16.3%; in experiment [14], -0.66%; in [15], 2.4%; in experiment [16], 0.64%; in experiment [17] it was 0.74%; in [18], -0.83%. In addition, the values for the inhibition in [19] and in experiment [20] were -1.07% and 0.88%, respectively.

On to `O=C(NCC1CC1)c1ccc(-c2cccc(C(=O)NC3CC3)c2)cc1`, for which the inhibition was -2.12% in experiment [1]; 1.33% in experiment [2]; -0.14% in experiment [3]; 2.34% in [4]; 4.69% in experiment [5]; 1.32% in experiment [6]. Moreover, the inhibition in experiment [7] was 1.97%; in experiment [8] it was 1.67%; in experiment [9] it was 5.35%; in experiment [10], 1.58%; in experiment [11] it was 2.23%; in [12] it was 2.5%. The inhibition in experiment [13] turned out to be 7.59%; in [14], 2.46%; in experiment [15], 4.73%; in experiment [16], 1.73%; in experiment [17], 3.95%; in experiment [18], 1.19%. Moreover, the inhibition is 2.93% in experiment [19] and 1.15% in [20].

For the molecule `CCc1ccc(Oc2nccc(-c3c(-c4ccc(F)cc4)ncn3C3CCNCC3)n2)cc1`, the inhibition in experiment [1] was -3%; in [2], 4.18%; in [3], 6.93%; in [4] it was 5.58%; in [5], 7.51%; in experiment [6], 6.35%. The inhibition in experiment [7] stood at 4.74%; in [8], 1.36%; in [9], 6.16%; in experiment [10], 1.83%; in experiment [11] it was 7.59%; in [12], 4.84%. Also, the inhibition in experiment [13] was determined as 8.91%; in experiment [14], 5.24%; in experiment [15], 3.51%; in [16], 5.54%; in experiment [17] it was 3.85%; in [18] it was 2.18%. The results for the inhibition in [19] and in [20] were 3.43% and 2.08%, respectively.

`O=C1Nc2ccc(I)cc2C1=Cc1cc(Br)c(O)c(Br)c1`: the inhibition in experiment [1] was found to be 7.24%; in experiment [2], 5.57%; in experiment [3], 9.77%; in [4], 10.4%; in experiment [5], 2.02%; in [6] it was 0.19%. The inhibition was -3.58% in experiment [7]; 4.92% in experiment [8]; 5.58% in [9]; 3% in [10]; 6.7% in experiment [11]; 6.42% in experiment [12]. Besides, the inhibition in [13] amounted to 8.5%; in [14], 5.43%; in [15], 2.95%; in [16], 6.33%; in experiment [17], 5.95%; in [18], 0.52%. Also, the inhibition in experiment [19] worked out at 2.5%; in [20], 1.48%.

The record behind these values is ChEMBL document CHEMBL1961873, “Compounds: GSK PKIS; Assays: Nanosyn kinase panel” (2012).
